Results on 24 compounds are retold here after PubChem BioAssay AID1259415 (National Center for Advancing Translational Sciences (NCATS), 2018).

The campaign covered roughly 410,000 compounds. About 18,000 (4.4%) were called active. Inconclusive results (about 7%) are left out. No stated cut-off is given here; in the data, active means activity change below about -60%; inconclusive means no clear call, values can overlap the other calls; inactive means above about -39%. The list comes from a sample in which actives are over-represented; it also holds similar structures and randomly drawn compounds.
On the % scale 0 is the no-effect control and ±100 the full control effect.

This assay is described as follows: qHTS Assay for inhibitors of the human cytomegalovirus (HCMV). Particulars: HFF cells, HCMV-luciferase reporter, 72 h; at 57.5 µM; hits give low values. In short, it runs like this:
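HFF cells seeded 16 h at 37C, treated with compounds, infected with luciferase-reporter HCMV at MOI 1 PFU/cell; luciferase read at 72 h post infection, normalized to buffer-only and Salinomycin controls.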
`Cc1cc(C)cc(NC(=O)CCS(=O)(=O)c2cc3c4c(c2)CCN4C(=O)CC3)c1`: the activity change, negative = inhibition is -0.0143% (inactive).

For `COc1ccc(Cn2c(=O)sc3ccccc32)cc1OC`, the activity change, negative = inhibition was -99.8% (active).

Take `COCCN(Cc1ccco1)C(=O)Cn1ncc2c([nH]c3ccccc32)c1=O`: the activity change, negative = inhibition was 1.17% (inactive).

For `CCN(C(=O)CSc1nc(N)cc(=O)[nH]1)C1CCS(=O)(=O)C1` (centres undefined), the activity change, negative = inhibition was -1.32% (inactive).

As for `CCOC1=C2[C@@H](CN(S(=O)(=O)c3ccc(C)cc3)[C@H]2c2ccccc2F)[C@H]2C(=O)N(Cc3ccccc3)C(=O)[C@H]2C1`, the activity change, negative = inhibition is -19.7% (inactive).

With `CCOC(=O)C1CCN(c2csc3ccc(C)cc3c2=O)CC1`, the activity change, negative = inhibition was -4.71% (inactive).

Turning to `O=C(NCCCO)c1nn(-c2ccc(Cl)cc2)nc1CO`, the activity change, negative = inhibition is -7.65% (inactive).

`Cc1ccccc1CN1C[C@@H]2C[C@@H](c3cn(C)nc3-c3ccccc3)N3CCC[C@@]23C1=O`: the activity change, negative = inhibition is 32.8% (inactive).

Regarding `COc1cncc(-c2cnc3sc(NCCc4ccccn4)nn23)c1`, the activity change, negative = inhibition was -64.8% (active).

For the compound `COc1ccccc1C(=O)COC(=O)COc1ccc(C#N)cc1`, the activity change, negative = inhibition was -31.6% (inactive).

`COC(=O)C(C)N(C#N)c1nc(C)nc(C)n1` (centres undefined): the activity change, negative = inhibition is -110% (active).

For the compound `CN1CCN(S(=O)(=O)c2ccc(N3CCN(c4ccccc4O)CC3)c([N+](=O)[O-])c2)CC1`, the activity change, negative = inhibition is -9.97% (inactive).

Consider `CCN1CCN(c2cc3nc(C)n(Cc4ccccc4)c(=O)c3cc2NC(=O)c2ccccc2F)CC1`, for which the activity change, negative = inhibition is -85.2% (active).

Consider `Cc1ccc(NC(=O)CCCNC(=O)c2ccc(Cl)cc2)cc1S(=O)(=O)N1CCCCC1`, for which the activity change, negative = inhibition was -15.5% (inactive).

Regarding `COc1ccc(NC(=O)c2ccco2)cc1NC(=O)COc1ccc(C)c(C)c1`, the activity change, negative = inhibition is 23.1% (inactive).

As to `Cc1ccc(N(C)C(=O)C2CCN(S(=O)(=O)c3ccc4c(c3)CCCN4C(=O)C3CCC3)CC2)cc1`, the activity change, negative = inhibition is 8.58% (inactive).

For `CCN(CC)CCNC(=O)c1ccc(NC(=O)c2c(F)cccc2Cl)cc1`, the activity change, negative = inhibition is -23.1% (inactive).

Regarding `COc1ccc(OCC(O)CNC(=O)Nc2ccc(Cl)cc2)cc1` (centres undefined), the activity change, negative = inhibition was -6.88% (inactive).

`O=C(NCC1CCCO1)c1ccc(S(=O)(=O)Nc2ccc(F)cc2)cc1` (centres undefined): the activity change, negative = inhibition is -30.8% (inactive).

Consider `COc1ccc(Cc2nc3ccc(C(=O)NCc4ccc(OC)cc4OC)cc3o2)cc1`, for which the activity change, negative = inhibition was -12.1% (inactive).

Take `O=C(CCNS(=O)(=O)c1ccccc1C(F)(F)F)Nc1ccncc1`: the activity change, negative = inhibition was 6.98% (inactive).

As to `COC(=O)Cn1cnc2scc(-c3ccc(C)c(C)c3)c2c1=O`, the activity change, negative = inhibition is -22.1% (inactive).

For `Nc1ccc(-c2sc(N)nc2-c2ccccc2)cc1`, the activity change, negative = inhibition was -103% (active).

As to `CC(C)OC(=O)c1ccc(COc2ccc3ccc(=O)oc3c2)o1`, the activity change, negative = inhibition was -15.4% (inactive).
